Screening results as filed in PubChem BioAssay.
Compounds with a hit are over-represented: about 6% of the library has one in this group of screens.
D1 PAM: potentiators of human D1 dopamine receptor; actives 0.036% (n = 360,000); P21728; potentiation, % at 10 µM; HEK293 TREx D1 cells, calcium flux, dopamine EC20 potentiation; in the data active = potentiation above about 30%; also: 0% is about no effect
DRD3 agonist: D3 dopamine receptor (human) agonism. actives 0.58% (n = 410,000). P35462. D3R DiscoveRx beta-arrestin cells, luminescence, 90 min. max activation, %; in the data active = max activation above about 30%; also: 0% is about no effect
Target sequence (P35462 whole entry, looked up): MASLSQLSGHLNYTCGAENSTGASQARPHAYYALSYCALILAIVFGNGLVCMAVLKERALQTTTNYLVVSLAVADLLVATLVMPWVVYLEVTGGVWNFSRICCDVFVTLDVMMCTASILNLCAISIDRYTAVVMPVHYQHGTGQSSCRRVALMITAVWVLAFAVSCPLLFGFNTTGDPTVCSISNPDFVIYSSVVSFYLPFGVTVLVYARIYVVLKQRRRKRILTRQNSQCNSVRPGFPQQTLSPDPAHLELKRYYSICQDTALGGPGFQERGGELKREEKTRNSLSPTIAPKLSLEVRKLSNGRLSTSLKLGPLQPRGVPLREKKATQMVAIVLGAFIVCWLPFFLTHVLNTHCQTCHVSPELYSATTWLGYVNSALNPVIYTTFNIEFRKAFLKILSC
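Agonist mode: compounds and dopamine controls were applied to plated cells for 90 min at 37 degrees C after an overnight attachment at 1500 cells/well. Luminescent read-out followed 30 - 60 minutes at room temperature with DiscoveRx detection reagent.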
D3 antag: blocks the human D3 dopamine receptor; P35462; D3R cells, DiscoveRx beta-arrestin luminescence, antagonist mode; active compounds read low; max response, negative = inhibition, %; actives 2.5% (n = 360,000); AID 652054; in the data active = max response below about -50%; also: % is scaled to controls: 0 for no effect and ±100 for the full control effect
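Cells expressing the human receptor were seeded at 1500 cells/well, incubated overnight at 37 degrees C in 5% CO2, then exposed to library compounds with dopamine controls for 90 minutes at 37 degrees C before luminescent detection.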
D1 ag: agonists of human D1 dopamine receptor | HEK293 T-REx D1 cells, calcium flux, agonist mode | actives 1% (n = 360,000) | activation, % at 2 µM | AID 504660 | P21728; in the data active = activation above about 30%; also: 0% is about no effect
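Agonism was scored from calcium flux recorded over 180 s (1 read/s) after pintool compound addition, following a 10-cycle baseline. Cells were inducible force-coupled HEK293 TREx D1, plated overnight at 30 C and loaded with no-wash calcium dye.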
D1 antagonist: antagonists of human D1 dopamine receptor | HEK293 TREx D1 cells, calcium flux, dopamine EC80; active compounds read low | actives 3.2% (n = 360,000) | activity change, negative = inhibition, % at 10 µM; in the data active = activity change below about -30%; also: % is scaled to controls: 0 for no effect and ±100 for the full control effect
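Antagonism measured as reduced calcium response to an EC80 dopamine addition following 180 s compound pre-read; cells were inducible HEK293 Trex D1 plated overnight at 30 C, read kinetically at 1 cycle/sec.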
The depositor's hits bear a star; ? = inconclusive; . = no result shown.

SMILES	D1 PAM	DRD3 agonist	D3 antag	D1 ag	D1 antagonist
COc1ccccc1N=Nc1c(O)[nH]c2ccc(Br)cc12	-5	6	-6	4	-60*
CCn1c(=O)c2c(nc3n2CCN3c2ccc(OC)cc2)n(C)c1=O	-1	-9	.	0	-21
CNC(=S)N(CCc1c(C)[nH]c2ccc(C)cc12)Cc1ccc(OC)c(OC)c1	-4	-1	3	-2	14
COc1cc(/C=C/c2ccc3cccc(OC)c3n2)c(OC(C)=O)c([N+](=O)[O-])c1	-8	-9	-53*	4	-32*
CCCCn1c(CNC(=O)C23CC4CC(CC(C4)C2)C3)nnc1SCC(=O)Nc1ccc(F)cc1	1	3	.	1	16
CCCS(=O)(=O)c1nc(S(=O)(=O)c2ccc(C)cc2)c(N2CCN(CCO)CC2)s1	3	-6	-91*	1	1
CCn1c(-c2ccc(-c3ccccc3)cc2)c[nH]c1=S	-2	-3	-12	5	-1
Cc1ccc(Cc2c(-c3ccc(F)cc3)nc3cc(C)ccn23)cc1	.	-12	-68*	.	.
Cc1nnsc1C(=O)Oc1ccccc1Cl	0	9	.	-1	-4
Cc1ccc(CSc2ncc(Cl)c(C(=O)NCc3ccccc3)n2)cc1	2	-7	.	7	-2
CCn1c(C)cc(/C=C2/SC(=S)NC2=O)c1C	-6	-2	-4	16	-2
Cc1cc2[nH]c(=O)c3ccccc3n2n1	-7	2	8	2	-72*
CCOC(=O)c1sc(NC(=O)CSc2n[nH]c(-c3ccccc3)n2)c(C#N)c1C	-2	7	24	26	-36*
CCOC(=O)c1c(S(=O)(=O)NCC2CCN(CCc3cccs3)CC2)c(C)n(C)c1C	-6	-23	-83*	0	-7
Cc1ccc(S(=O)(=O)Nc2ccc3c(c2)nc(CCN2CCCCC2)n3C)cc1	-1	-37	-79*	2	15
COc1cccc(-c2nc(CS(=O)(=O)CC(=O)NCc3ccc(C)cc3)c(C)o2)c1	-2	-8	.	7	0
Cc1cccc(N2CCN(C(=O)C3CCN(S(=O)(=O)c4cccs4)CC3)CC2)c1C	-2	-10	.	-3	-34*
Cc1ccc(NC(=S)NCc2cccn2C)cc1	-3	32*	-16	0	-14
O=C(CCn1c(=O)oc2ccccc21)N1CCN(c2ccccc2F)CC1	-10	31*	-9	2	-4
O=C(O)c1cccc(N2C(=O)c3cccc4cccc(c34)C2=O)c1	-12	5	-24	3	4
CCC(C(=O)N1CCN(c2ccccc2F)CC1)n1nc(C)c2sc3ccccc3c2c1=O (configuration not stated)	2	8	.	3	1
Cn1nnnc1Sc1ncnc2scc(-c3cccc(C#N)c3)c12	-3	.	.	1	-1
O=c1cc(CSc2nnc(Nc3ccccc3)s2)nc2sccn12	1	6	-3	-4	5
COc1ccccc1NC(=O)Cn1c(=O)n(Cc2ccco2)c(=O)c2oc3ccccc3c21	-4	-7	.	0	1
COc1cccc(CN2CCc3ccc(NC(=O)CCc4ccc(C)cc4)cc3C2)c1O	3	-20	?	2	-31*
SMILES	D1 PAM	DRD3 agonist	D3 antag	D1 ag	D1 antagonist
CCN(CC)c1ccc(N)cc1S(=O)(=O)Nc1ccc(OC)cc1	-6	6	2	1	1
CC(=O)c1c(C)[nH]c(C(=O)N2CCc3ccccc3C2)c1C	-2	-1	-20	5	5
Cc1cccc(OCC(=O)NCC(c2cccs2)N2CCOCC2)c1 (configuration not stated)	-4	2	3	0	-1
CCc1nc2ccc(C(=O)NCCc3ccc(OC)cc3OC)cc2nc1CC	0	-9	.	5	18
O=C(C1CCCCN1S(=O)(=O)c1ccccc1)N1CCN(Cc2ccccc2)CC1 (configuration not stated)	-5	-49	?	0	6
O=C(Nc1cccc(Cl)c1Cl)c1cc(S(=O)(=O)N2CCCCC2)ccc1F	4	-6	.	0	2
O=C(Nc1nnc(SCc2ccc(Cl)cc2)s1)c1cnccn1	0	-2	-22	4	-36*
Cc1nc(Nc2ccccc2)sc1C(=O)c1ccc(F)cc1	-3	3	-12	0	-6
CCN1C(=O)/C(=C/N2CCc3ccccc32)SC1=S	0	-1	-2	2	-19
C=CCSC(=S)Nc1c(C)n(C)n(-c2ccccc2)c1=O	2	5	-2	3	-1
CCN1CCN(c2ccc(NC(=O)c3cccc(F)c3)cc2Cl)CC1	-6	-6	-13	7	-36*
CN(Cc1ccccc1)C(=O)c1nc2ccccn2c1CN1CCc2sccc2C1	-4	-1	11	3	-33*
CSCC(C)N1CCC(Oc2cccc(C(=O)NCc3ccccn3)c2)CC1 (configuration not stated)	-11	-2	-3	4	-63*
Cc1ccc(Cl)cc1Nc1sc(C(=O)c2ccc(F)cc2)c(N)c1S(C)(=O)=O	-4	-6	.	9	6
CCN(CC)C(=O)CSc1nsc(SCC(=O)N(CC)CC)c1C#N	4	-3	-55*	4	-6
Cc1cccc(NC(=O)COC(=O)Cc2c[nH]c3ccccc23)c1C	0	-3	-14	2	-32*
CN1CCN(Cc2ccc(Sc3ccc(Cl)cc3)c([N+](=O)[O-])c2)CC1	0	-44	-55*	79*	-22
COc1cccc(C(c2nnnn2C2CCCC2)N2CCN(C/C=C/c3ccccc3)CC2)c1OC (configuration not stated)	.	-22	-96*	.	.
COc1cccc(/C=N/n2c(N)nc3ccccc32)c1OC	-9	30*	38	2	-5
COc1ccc(-n2nc(C(=O)Nc3cccc(Cl)c3)c3c4ccccc4n(C)c3c2=O)cc1Cl	2	9	.	2	-32*
CCC(c1nnnn1-c1c(C)cccc1C)N1CCN(c2cccc(C(F)(F)F)n2)CC1 (configuration not stated)	.	-13	-68*	.	.
COCCN(C(=O)COC(=O)/C=C/c1ccc(OC)c(OC)c1)c1c(N)n(Cc2ccccc2)c(=O)[nH]c1=O	-2	-3	-69*	1	-5
CCN1CCN(Cc2ccc(NC(=O)Nc3ccccc3Cl)cc2)CC1	-1	-15	-61*	3	-9
CN1CCN(c2oc(-c3ccccc3)nc2S(=O)(=O)c2ccc(Br)cc2)CC1	-14	-36	-67*	1	20
